Measured values: PubChem BioAssay (NCATS)
“And” between values parts separate entries of the source, which are not always exact repeats. Equal entries are not always repeated. Records with an inconclusive call do not appear. The source made the active and inactive calls. Unless noted, calls follow the shape of the dose curve; as a rule, active = well fitted curve in the direction sought with a large enough effect; inconclusive = small, poorly fitted or top-dose-only effect, or another doubt; inactive = no such curve, though single readings can be large; an effect the other way counts as inactive or inconclusive.

How the values were obtained:
[1] = Cell Viability - SK-N-SH (AID 435; calls by dose curve; also: potency is read from the fitted curve at half-maximal effect); conditions: SK-N-SH neuroblastoma cell viability qHTS
Summary of the method: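 qHTS cytotoxicity: CellTiter-Glo ATP luminescence after 40 h compound exposure of human neuroblastoma SK-N-SH cells at 37 °C. AC50 derived by Hill-equation fitting, with DMSO as basal and 100 uM tamoxifen as full inhibition.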

[2] = Cell Viability - HUV-EC-C (AID 542); conditions: HUV-EC-C endothelial cell viability, qHTS; series mostly up to 92.2 µM;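 also: cells exposed to compound for 40 hours; % is scaled to controls: 0 for no effect and ±100 for the full control effect; nearly all actives have a fitted effect of over 35% in size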
Summary of the method: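 Concentration-dependent ATP loss in HUV-EC-C cells is the measure. Exposure lasts 40 hr at 37 °C; luminescence follows CellTiter-Glo addition, and Hill fits give AC50.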

[3] = Cellular Toxicity (caspase-3) H-4-II-E (AID 663); conditions: H-4-II-E rat hepatoma; Potency: caspase-3 activation; series mostly up to 92.2 µM;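 also: cells exposed to compound for 16 hr before readout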
Summary of the method: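 H-4-II-E rat hepatoma, 1500 cells/well, 5 hr settle at 37 °C; compound 16 hr, 37 °C, complete medium; Caspase-Glo 3/7, 20 min RT; luminescence. DMSO = 0%, 100 uM tamoxifen = 100%; Hill-equation AC50.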

[4] = Cellular Toxicity (caspase-3) N2a (AID 665); conditions: N2a cells, luminescence, normalized: DMSO 0%, 10 µM staurosporine 100%; series mostly up to 92.2 µM;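 also: compound exposure lasted 16 h at 37 °C before readout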
Summary of the method: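 Concentration-response qHTS: compound-induced caspase-3/7 luminescence in N2a cells (16 h, 37 °C), relative to DMSO and 10 uM staurosporine controls; AC50 obtained using the standard Hill equation.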

[5] = Cellular Toxicity (caspase-3) Renal Proximal Tubule (AID 667); conditions: renal proximal tubule cells; series mostly up to 91.7 µM;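 also: cells exposed to compound for 16 hours at 37 °C before detection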
Summary of the method: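 Caspase 3/7 activation measured by luminescent aminoluciferin release in primary rat proximal tubule cells after 16 hr compound exposure at 37 °C. AC50 from Hill-fitted concentration-response, scaled between DMSO and 10 uM staurosporine.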

[6] = MultiTox-Fluor Cytotoxicity Assay - LYMP1-001 - Live Cells (AID 947); conditions: LYMP1-001 lymphoblastoid cells, live-cell protease fluorescence viability; series mostly up to 92.2 µM;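 also: 0% = DMSO only and full inhibition = tetraoctylammonium bromide control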
[7] = Cell Viability - LYMP2-009 (AID 968); conditions: LYMP2-009 lymphoblastoid cell viability; series mostly up to 92.2 µM;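 also: 0% = DMSO alone and the full-kill end = tetraoctylammonium bromide at 92 µM; nearly all actives have a fitted effect of over 55% in size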
[8] = Cell Viability - LYMP2-011 (AID 969); conditions: LYMP2-011 lymphoblastoid cells viability; series mostly up to 92.2 µM;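 also: 0% = DMSO only and full inhibition = 92 µM tetraoctylammonium bromide; nearly all actives have a fitted effect of over 60% in size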
Summary of the method: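 Cells seeded at 2500 per well rest 5 hr before compound addition, then incubate 24 hr at 37 C. CellTiter-Glo reagent is added for 30 min at room temperature before luminescence detection.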

[9] = Cell Viability - LYMP2-013 (AID 970); conditions: LYMP2-013 lymphoblastoid cells viability; series mostly up to 92.2 µM;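 also: 0% = DMSO only and full inhibition = tetraoctylammonium bromide control; nearly all actives have a fitted effect of over 55% in size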
Summary of the method: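 In complete culture medium, human lymphoblastoid cells were dosed for 24 hr at 37 C, with tetraoctylammonium bromide (6.4pM to 92 uM) as positive control. Viability reflects luciferase-based ATP signal; AC50 derived from concentration-response curves.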

[10] = Cell Viability - LYMP2-021 (AID 974); conditions: LYMP2-021 lymphoblastoid cells viability; series mostly up to 92.2 µM;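 also: compound exposure lasts 24 hours at 37 °C; % is scaled to controls: 0 for no effect and ±100 for the full control effect; nearly all actives have a fitted effect of over 55% in size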
Summary of the method: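 In qHTS format, compounds are tested against 2500 lymphoblastoid cells per well for 24 h; viable cell number is inferred from ATP-driven luciferase light, and Hill-equation fitting yields AC50 values.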

[11] = Cell Viability - LYMP2-002 (AID 977); conditions: LYMP2-002 lymphoblastoid cell viability, qHTS; series mostly up to 92.2 µM;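 also: compound exposure lasted 24 h at 37 °C; plate controls were DMSO only for no effect and 92 µM tetraoctylammonium bromide for full effect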
Summary of the method: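 Human lymphoblastoid cells, 2500/well, complete medium; 5 h 37 C settle; compound 24 h 37 C; CellTiter-Glo, 30 min RT; luminescence. Decrease in ATP = cytotoxicity; AC50 via Hill equation.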

[12] = Cell Viability - LYMP2-006 (AID 978); conditions: LYMP2-006 lymphoblastoid cell viability, qHTS; series mostly up to 92.2 µM; also: % is scaled to controls: 0 for no effect and ±100 for the full control effect; nearly all actives have a fitted effect of over 60% in size
Summary of the method: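 Potency values are Hill-fit AC50s for decreases in intracellular ATP (CellTiter-Glo luminescence). LYMP2-006 lymphoblastoid cells, 2500 per well, were exposed to compound in complete culture medium for 24 hr at 37 C.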

[13] = Cell Viability - LYMP2-022 (AID 987); conditions: LYMP2-022 lymphoblastoid cell viability; series mostly up to 92.2 µM;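 also: 0% = DMSO alone and full effect = tetraoctylammonium bromide at 92 µM; nearly all actives have a fitted effect of over 55% in size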
Summary of the method: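 In this qHTS cytotoxicity screen, compound titrations were incubated 24 hr at 37 C with human lymphoblastoid cells in complete medium. Luciferase-based ATP luminescence provided the viability signal.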

[14] = Cell Viability - LYMP2-024 (AID 988); conditions: LYMP2-024 lymphoblastoid cell viability; series mostly up to 92.2 µM;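 also: plate controls were DMSO only for no effect and 92 µM tetraoctylammonium bromide for full effect; nearly all actives have a fitted effect of over 60% in size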
Summary of the method: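 Cells at 2500 per well received compound for 24 hr after a 5 hr settling period. Viability was scored by CellTiter-Glo luminescence, with AC50 from Hill fits.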

[15] = target: Retinoic acid receptor RXR-alpha (Homo sapiens) (UniProt P19793); assay: qHTS assay for small molecule antagonists of retinoid X receptor alpha signaling (AID 588546; active = well fitted inhibition curve with a large enough effect in the signal ratio, with a control signal flat, not every such curve was filed as active; the % refers to the signal ratio;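 also: cells stimulated with 9-cis-retinoic acid as agonist; % is scaled to controls: 0 for no effect and ±100 for the full control effect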); conditions: HEK293T RXRa-UAS-bla, beta-lactamase ratio, antagonist mode
Summary of the method: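 Beta-lactamase reporter inhibition, read as CCF4 fluorescence ratio (ex 405, em 460/530 nm) after 2 h at RT. HEK293T UAS-bla cells, 2500/well, were stimulated with 9-cis-RA at 500 or 100 nM final alongside test compound for 18 h at 37 C.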

[16] = qHTS assay for small molecule agonists of the antioxidant response element (ARE) signaling pathway measured by Nrf2-dependant transcriptional activity (AID 720636; active = well fitted curve in the direction sought with a large enough effect in the repeat runs; an effect the other way counts as inactive or inconclusive;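 also: HepG2 cells with an ARE-driven luciferase reporter; % of control where 0% means no effect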); conditions: ARE-luc HepG2, Nrf2 luciferase reporter, 16 h; series mostly up to 92.4 µM
Summary of the method: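 ONE-Glo luminescence, read 30 min after reagent addition at room temperature, reflected ARE reporter activity in HepG2 cells that had been incubated with compound for 16 hr at 37 C in 1% dialyzed FBS.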

[17] = qHTS assay for cell viability of the p53RE-bla HCT-116 cell line (AID 743292); conditions: p53RE-bla HCT-116 viability, ATP luminescence, 16 h; series mostly up to 95 µM
Summary of the method: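 After plating at 4,000 cells per well and a 5 h rest at 37 C, HCT-116 cells carrying p53RE-bla received test chemicals in DMSO. Sixteen hours later at 37 C, CellTiter-Glo was added and luminescence recorded following 30 min at room temperature.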

[18] = Cellular Toxicity (caspase-3) Mesangial (AID 660); conditions: mesangial cells, normalized: DMSO 0%, 100 µM tamoxifen 100%; series mostly up to 91.7 µM;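 also: combined caspase 3 and 7 activity read by Caspase-Glo luminescence; cells exposed to compound for 16 h before the caspase read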
Summary of the method: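 AC50 values come from Hill-equation fits of caspase 3/7 activation, measured as Caspase-Glo luminescence in human glomerular mesangial cells exposed to compound for 16 h at 37 °C; 100% set by 100 uM tamoxifen.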

[19] = Cell Viability - LYMP2-015 (AID 971); conditions: LYMP2-015 lymphoblastoid cell viability; series mostly up to 92.2 µM
Summary of the method: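 AC50 values reflect Hill-model fits of ATP-based luminescence (CellTiter-Glo) from a human lymphoblastoid line, 2500 cells/well, treated 24 hr at 37 C.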

[20] = Cellular Toxicity (caspase-3) NIH 3T3 (AID 666); conditions: NIH 3T3 caspase-3 activation, apoptosis/toxicity; series mostly up to 92.2 µM;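 also: caspase signal read after 16 h compound exposure; 0% = DMSO basal and 100% = 100 µM tamoxifen stimulation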
Summary of the method: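 Activity: caspase-3/7 induction, NIH 3T3 cells, 16 hr treatment at 37°C, luminescent Caspase-Glo detection; AC50 via Hill equation.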

Retinoic acid receptor RXR-alpha (Homo sapiens), sequence (P19793 whole entry, looked up): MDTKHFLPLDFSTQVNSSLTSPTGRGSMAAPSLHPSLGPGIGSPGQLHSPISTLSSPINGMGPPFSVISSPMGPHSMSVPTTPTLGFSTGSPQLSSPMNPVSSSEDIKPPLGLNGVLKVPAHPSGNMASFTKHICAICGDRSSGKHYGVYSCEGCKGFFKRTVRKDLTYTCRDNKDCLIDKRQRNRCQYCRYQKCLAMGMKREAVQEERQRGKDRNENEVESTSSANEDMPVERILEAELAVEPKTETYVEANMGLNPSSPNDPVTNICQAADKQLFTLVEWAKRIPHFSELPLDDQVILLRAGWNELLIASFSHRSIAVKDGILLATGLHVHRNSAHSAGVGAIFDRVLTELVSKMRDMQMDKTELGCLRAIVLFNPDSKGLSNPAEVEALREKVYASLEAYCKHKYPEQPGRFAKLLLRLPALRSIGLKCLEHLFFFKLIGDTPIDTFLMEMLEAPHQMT

Oc1c(Cl)cccc1Cl
inactive: Potency [1] > 92 µM | Potency [2] | Potency [3] | outcome [4] | outcome [5] | outcome [6] | Potency [7] | Potency [8] | Potency [9] | Potency [10] | Potency [11] | Potency [12] | Potency [13] | Potency [14] | max response [15] 27.8% | Potency [16] | Potency [17]

CC(Cl)CCl (stereo not drawn)
inactive: Potency [1] > 92 µM | outcome [18] | Potency [3] | outcome [4] | outcome [5] | outcome [6] | Potency [7] | Potency [19] | Potency [10] | Potency [11] | Potency [12] | Potency [14] | max response [15] -6.12% | Potency [16] | Potency [17]

CN(C)c1ccccc1
inactive: Potency [1] > 92 µM | outcome [18] | Potency [3] | Potency [20] | outcome [5] | outcome [6] | Potency [7] | Potency [8] | Potency [9] | Potency [19] | Potency [10] | Potency [11] | Potency [12] | Potency [13] | Potency [14] | max response [15] 5.23% | Potency [16] | Potency [17]

Clc1ccccc1
inactive: Potency [1] > 92 µM | outcome [18] | Potency [3] | outcome [4] | Potency [20] | outcome [5] | outcome [6] | Potency [8] | Potency [9] | Potency [11] | Potency [13] | Potency [14] | max response [15] -2.2% | Potency [17]

Nc1ccc(-c2ccc(N)cc2)cc1
inactive: Potency [1] > 92 µM | Potency [2] | Potency [3] | Potency [20] | outcome [6] | Potency [7] | Potency [8] | Potency [9] | Potency [19] | Potency [10] | Potency [11] | Potency [13] | Potency [14] | Potency [16] | Potency [17]

CN(C)C(=O)Nc1ccc(Cl)cc1
inactive: Potency [1] > 92 µM | Potency [2] | Potency [3] | outcome [4] | Potency [20] | outcome [5] | outcome [6] | Potency [7] | Potency [8] | Potency [9] | Potency [10] | Potency [11] | Potency [12] | max response [15] -0.754% and 1.84% | Potency [16] | Potency [17]

Cc1cc(-c2ccc(N)c(C)c2)ccc1N
inactive: Potency [1] > 92 µM | Potency [3] | outcome [4] | outcome [5] | outcome [6] | Potency [7] | Potency [8] | Potency [9] | Potency [10] | Potency [11] | Potency [13] | Potency [14] | max response [15] -5.08% and -3.85% and -31.9% | Potency [16]

OCCOCCO
inactive: Potency [1] > 92 µM | Potency [2] | Potency [3] | Potency [20] | outcome [5] | outcome [6] | Potency [7] | Potency [8] | Potency [9] | Potency [10] | Potency [11] | Potency [12] | Potency [13] | Potency [14] | max response [15] 1.12%

Cc1ccc(N)c(C)c1
inactive: Potency [1] > 92 µM | Potency [2] | outcome [18] | Potency [3] | outcome [4] | Potency [20] | outcome [5] | outcome [6] | Potency [8] | Potency [9] | Potency [19] | Potency [11] | Potency [13] | Potency [14] | Potency [17]

Nc1cccc(Cl)c1
inactive: Potency [1] > 92 µM | Potency [2] | outcome [18] | Potency [3] | outcome [4] | Potency [20] | outcome [5] | outcome [6] | Potency [7] | Potency [8] | Potency [9] | Potency [19] | Potency [10] | Potency [11] | Potency [12] | Potency [13] | Potency [14] | max response [15] -7.21% | Potency [16] | Potency [17]

CCCCOC(=O)c1ccccc1N
inactive: Potency [1] > 92 µM | Potency [2] | outcome [18] | Potency [3] | outcome [4] | Potency [20] | outcome [5] | outcome [6] | Potency [7] | Potency [19] | Potency [10] | Potency [11] | Potency [12] | Potency [13] | max response [15] 6.01% | Potency [16] | Potency [17]

Clc1ccc(C(Cl)(Cl)Cl)cc1Cl
inactive: Potency [1] > 92 µM | Potency [2] | outcome [4] | Potency [20] | outcome [5] | outcome [6] | Potency [7] | Potency [8] | Potency [9] | Potency [19] | Potency [10] | Potency [11] | Potency [12] | Potency [13] | Potency [14] | max response [15] -3.13% | Potency [16] | Potency [17]

Cc1ccc(N=C=O)cc1N=C=O
inactive: Potency [1] > 92 µM | Potency [2] | outcome [18] | Potency [3] | outcome [4] | Potency [20] | outcome [5] | Potency [7] | Potency [8] | Potency [9] | Potency [10] | Potency [11] | Potency [12] | Potency [13] | Potency [14] | max response [15] 6.03% and 0.743% | Potency [17]

ClCCOCOCCCl
inactive: Potency [1] > 92 µM | Potency [2] | outcome [18] | Potency [3] | outcome [4] | Potency [20] | outcome [6] | Potency [7] | Potency [8] | Potency [9] | Potency [19] | Potency [10] | Potency [11] | Potency [12] | Potency [13] | max response [15] -0.285% | Potency [16] | Potency [17]

ClCc1ccccc1
inactive: Potency [1] > 92 µM | Potency [2] | outcome [18] | Potency [3] | outcome [5] | outcome [6] | Potency [9] | Potency [19] | Potency [10] | Potency [11] | Potency [12] | Potency [13] | Potency [14] | max response [15] 6.84% | Potency [16]

C=CC(=O)OCC(C)C
inactive: Potency [1] > 92 µM | outcome [18] | Potency [3] | outcome [4] | Potency [20] | outcome [5] | outcome [6] | Potency [7] | Potency [9] | Potency [19] | Potency [10] | Potency [11] | Potency [13] | Potency [14] | max response [15] 5.4% | Potency [16] | Potency [17]

Clc1cccc(Cl)c1
inactive: Potency [1] > 92 µM | outcome [18] | Potency [3] | outcome [4] | Potency [20] | outcome [5] | outcome [6] | Potency [7] | Potency [8] | Potency [9] | Potency [19] | Potency [10] | Potency [11] | Potency [12] | Potency [14] | max response [15] 24.2% | Potency [16]
